Seven molecules from PubChem BioAssay (NCI) can be followed below.

SMILES strings stand for the structures. Compounds without any hit were thinned out: in the full panel of roughly 83,000, 20% have a hit.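 Growth was measured after 48 h exposure to one concentration of compound in 96-well plates. Values under 10 count as active.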 The source made the active and inactive calls.

Common to all, as to assay: NCI-60 one-dose screen, 48 h (100 = growth as untreated, 0 = no growth, -100 = all killed)
In assay [1] the test system is NCI-H226 lung. The note with it: 10 µM.
The test system of assay [2] is NCI-H322M lung. The note with it: 10 µM.
Assay [3] has as its system HOP-62 NSCLC. The note with it: 10 µM.
For assay [4], the system named is NCI-H460 lung. The note with it: 10 µM.
Assay [5] concerns NCI-H522 lung. The conditions noted are these: 10 µM.
The subject of assay [6] is COLO 205 colon. The note with it: 10 µM.
The subject of assay [7] is DU-145 prostate. The note with it: 10 µM.
In assay [8] the test system is K-562 leukemia. The note with it: 10 µM.
In assay [9] the test system is SF-539 CNS. The conditions noted are these: 10 µM.
The test system of assay [10] is M14 melanoma. The conditions noted are these: 10 µM.
The test system of assay [11] is HCT-15 colon. The conditions noted are these: 10 µM.
The test system of assay [12] is HT29 colon. The conditions noted are these: 10 µM.
Assay [13] relates to SNB-75 CNS. The note with it: 10 µM.
The test system of assay [14] is SNB-19 CNS. The conditions noted are these: 10 µM.
For assay [15], the system named is LOX IMVI melanoma. The note with it: 10 µM.
Assay [16] relates to MOLT-4 leukemia. The note with it: 10 µM.
The test system of assay [17] is SR leukemia. The note with it: 10 µM.
In assay [18] the test system is RPMI-8226 leukemia. The note with it: 10 µM.
The subject of assay [19] is SK-OV-3 ovarian. The conditions noted are these: 10 µM.
For assay [20], the system named is MDA-MB-468 breast. The conditions noted are these: 10 µM unless noted.

Turning to `O=C(c1ccc(F)cc1)C(c1c[nH]c2ccccc12)c1c[nH]c2ccccc12`, the growth in assay [1] is 36.5% (inactive); in assay [2] it was 90.5% (inactive); in assay [3], 91.5% (inactive); in assay [4] it was 33.9% (inactive); in assay [5], 50.7% (inactive); in [6], 97.7% (inactive). The growth was 33.5% (inactive) in assay [7]; 5.35% (active) in [8]; 88% (inactive) in [9]; 74.7% (inactive) in assay [10]; 7.29% (active) in [11]; 30.8% (inactive) in [12]. Besides, the growth was 79.1% (inactive) in assay [13]; 92.6% (inactive) in [14]; -76.3% (active) in [15]; 26.6% (inactive) in [16]; 10.5% (inactive) in [17]; 18.9% (inactive) in [18]. In addition, the growth in [19] was 99.9% (inactive); in [20] it was 23.1% (inactive).

For `C#C[C@]1(O)CC[C@H]2[C@@H]3CC=C4c5sc(Nc6cc(C)cc(C)n6)nc5CC[C@]4(C)[C@H]3CC[C@@]21C`, the growth was 13.8% (inactive) in [1]; 14.7% (inactive) in [2]; 6.05% (active) in [3]; -34.3% (active) in assay [4]; -79.9% (active) in [5]; -95.5% (active) in assay [6]. The growth in [7] was 12.9% (inactive); in assay [8], 4.71% (active); in assay [9], -66% (active); in assay [10] it was -42.1% (active); in [11], -69.5% (active); in assay [12] it was -74.2% (active). Moreover, the growth in [13] is 33.9% (inactive); in assay [14] it was -39.1% (active); in assay [15] it was -96% (active); in [16] it was 1.29% (active); in assay [17], 3.1% (active); in assay [18], -16% (active). For the same molecule, the figures for the growth in assay [19] and in assay [20] were -62.4% (active) and -39.3% (active), respectively.

With `Cc1ccc(-c2nc(C#N)c(S(=O)(=O)N3CCN(S(C)(=O)=O)CC3)o2)cc1`, the growth is 85.6% (inactive) in assay [1]; 98.8% (inactive) in assay [2]; 95.6% (inactive) in [3]; 79.9% (inactive) in assay [4]; -86.6% (active) in assay [5]; -69.3% (active) in [6]. The growth was 68.7% (inactive) in assay [7]; 6.88% (active) in [8]; 40.3% (inactive) in assay [9]; 22.6% (inactive) in assay [10]; -74.5% (active) in [11]; -6.5% (active) in assay [12]. Further, the growth is 107% (inactive) in [13]; 93.9% (inactive) in assay [14]; -88.6% (active) in assay [15]; 0.383% (active) in [16]; 1.13% (active) in assay [17]; 4.64% (active) in assay [18]. Besides, the figures for the growth in [19] and in assay [20] were 105% (inactive) and -68.5% (active), respectively.

On to `COc1cc(C2CC(c3ccccc3)=Nc3c(N)nc(N)nc3N2)ccc1Oc1nc(NCCO)nc(N2CCOCC2)n1` (stereo not given), for which the growth in assay [1] was 92.5% (inactive); in assay [2], 90.6% (inactive); in [3], 106% (inactive); in [4], 110% (inactive); in assay [5] it was 97.7% (inactive); in assay [6], 112% (inactive). The growth is 115% (inactive) in assay [7]; 91.3% (inactive) in [8]; 97.5% (inactive) in assay [9]; 104% (inactive) in [10]; 99.4% (inactive) in assay [11]; 112% (inactive) in [12]. For the same molecule, the growth in [13] was 84.3% (inactive); in assay [14], 89.8% (inactive); in assay [15], 107% (inactive); in [16], 91.3% (inactive); in assay [17], 66% (inactive); in assay [18], 104% (inactive). Besides, the growth in assay [19] was 115% (inactive); in assay [20], 88% (inactive).

`COc1ccc(C2OC[C@@]3(C)C4CC[C@]5(C)C(CC=C6C7CC(C)(C)CC[C@]7(C(=O)O)CC[C@]65C)[C@@]4(C)C[C@@H](O)[C@@H]3O2)cc1` (stereo not given in full): the growth in assay [1] is 84.5% (inactive); in [2], 83.5% (inactive); in assay [3], 95.5% (inactive); in assay [4], 69.1% (inactive); in assay [5], 57.1% (inactive); in assay [6], 78.8% (inactive). The growth was 76.3% (inactive) in assay [7]; 44% (inactive) in [8]; 95.7% (inactive) in [9]; 96.8% (inactive) in assay [10]; 56% (inactive) in assay [11]; 70.8% (inactive) in assay [12]. For the same molecule, the growth in assay [13] is 97% (inactive); in assay [14], 90.9% (inactive); in assay [15], 70.8% (inactive); in [16], 47.2% (inactive); in assay [17], 54.7% (inactive); in [18], 40.3% (inactive). In addition, the growth in assay [19] is 132% (inactive); in assay [20] it was 75.9% (inactive).

For `CC1[C@H]2[C@H](C[C@H]3[C@@H]4CC=C5c6sc(Nc7cccc(Cl)n7)nc6CC[C@]5(C)[C@H]4CC[C@@]32C)O[C@]12CC[C@@H](C)CO2` (stereo not given in full), the growth is 81.5% (inactive) in [1]; 102% (inactive) in assay [2]; 116% (inactive) in [3]; 85.7% (inactive) in assay [4]; 65.8% (inactive) in assay [5]; 70.2% (inactive) in assay [6]. Besides, the growth in assay [7] is 99.1% (inactive); in assay [8], 54.5% (inactive); in [9] it was 110% (inactive); in assay [10], 77.4% (inactive); in assay [11], 73.9% (inactive); in assay [12], 100% (inactive). Besides, the growth in [13] is 127% (inactive); in assay [14], 96.6% (inactive); in assay [15] it was 79.6% (inactive); in [16], 79.8% (inactive); in [17], 65.3% (inactive); in assay [18], 56.5% (inactive). Besides, the results for the growth in assay [19] and in [20] were 108% (inactive) and 93.6% (inactive), respectively.

With `COc1cc(-c2nc3ccc(C)cc3[nH]2)ccc1OCc1nnc(-c2ccccc2Br)o1`, the growth in [1] was 65.3% (inactive); in assay [2], 87.3% (inactive); in assay [3] it was 73.7% (inactive); in [4] it was 72.8% (inactive); in assay [5], 64% (inactive); in assay [6], 72.8% (inactive). The growth in assay [7] was 80.7% (inactive); in [8], 55.8% (inactive); in assay [9], 24.4% (inactive); in [10], 71.2% (inactive); in assay [11], 36.4% (inactive); in assay [12] it was 20% (inactive). Also, the growth in [13] was 112% (inactive); in assay [14], 73.9% (inactive); in assay [15], 71.8% (inactive); in assay [16], 41.2% (inactive); in assay [17] it was 59.1% (inactive); in assay [18], 30.1% (inactive). The growth in [19] is 75.1% (inactive); in assay [20], 61.6% (inactive).
